# Assay outcomes as filed in PubChem BioAssay.
# A selection: hits, their analogues and other compounds. The true share with any hit is near 4.1%.
# aSyn UTR inh: MLPCN primary screen, SNCA 5' untranslated region | alpha-synuclein 5'UTR reporter, inhibitor activity | inhibition, % (tested at 7.5 µM) | 300,000 tested, 0.82% active | AID 1813; in the data active = inhibition above about 60%; inconclusive = no clear call, values can overlap the other calls;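 note: H4 neuroglioblastoma cells stably carrying SNCA 5'UTR luciferase fusion; 0% = DMSO wells and 100% = positive control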
# Mdm2-MdmX inh: disrupts the human Mdm2-MdmX interaction. O15151+Q00987. SaOS-2 split-luciferase Mdm2/MdmX complementation, luminescence. inhibition, % at 8 µM. 330,000 tested, 3% active. AID 485346;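 active = inhibition of at least 50% at 8 µM in the primary screen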
# KLF5 inhibitor: inhibitors of KLF5 expression. AID 1700. inhibition, % at 5 µM. DLD-1 KLF5 promoter-luciferase reporter, luminescence. 290,000 tested, 0.23% active;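 active = inhibition above a per-plate limit of that plate's mean compound inhibition plus 3 SD, cut at about 60% in these data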;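 note: 0% = DMSO wells and 100% = LY294002 at 200 µM; higher means less KLF5 promoter-driven luciferase light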
# Gli-Sufu block: blocks Gli-Sufu signaling in a luciferase reporter | Sufu-KO-LIGHT fibroblasts, Gli luciferase reporter luminescence | inhibition, % at 5 µM | 340,000 tested, 0.74% active | AID 588413;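 active = inhibition above about 55%, limit read from the data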;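 note: 0% = DMSO-treated cells and 100% = wells with medium but no cells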
# Jurkat NFkB inh: inhibitors of the PMA/ionomycin-induced NF-kB reporter in Jurkat cells | 330,000 tested, 0.53% active | PMA/ionomycin-induced NF-kB luciferase reporter, luminescence | AID 435003 | inhibition, % at 4 µM; in the data active = inhibition above about 50%
# 697 NFkB inh: inhibitors of the PMA/ionomycin-induced NF-kB reporter in 697 B cells; 697 B-cell NF-kB luciferase reporter, 16 h; inhibition, % at 4 µM; 330,000 tested, 0.33% active; in the data active = inhibition above about 35%
# Mdm2 MdmX conf: human Mdm2/MdmX binding inhibition, confirmed. inhibition, % at 8 µM. AID 489028. luminescent assay. shares compounds with Mdm2-MdmX inh. 10,000 tested, 55% active; in the data active = inhibition above about 40%
# FLuc counter: counter-screen for Mdm2/MdmX inhibitors: full-length luciferase | shares compounds with Mdm2-MdmX inh | SaOS-2 full-length luciferase counterscreen, luminescence | inhibition, % at 8 µM | 6,200 tested, 77% active;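 active = mean inhibition at 8 µM reaching about 37%, which flags the compound as non-specific, limit read from the data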;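 note: p53-null SaOS-2 cells with luciferase driven by a doxycycline-inducible promoter; compound on cells about two nights before reading with doxycycline added after day one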
# Starred values were filed as active, the others as inactive; ? = inconclusive; · = no result shown.
SMILES,aSyn UTR inh,Mdm2-MdmX inh,KLF5 inhibitor,Gli-Sufu block,Jurkat NFkB inh,697 NFkB inh,Mdm2 MdmX conf,FLuc counter
CCOC(=O)N1CCC(NC(=O)c2ccc3c(c2)N=C(CC)c2cc(C)ccc2S3)CC1,9,61*,24,19,43,-39,69*,52*
COc1ccc(Cn2c(C)c(C)c(C#N)c2NC(=O)Nc2cccc(C)c2)cc1,-1,54*,-21,4,0,25,7,·
NC(=O)[C@@H]1CC2(CC(c3cccc(NC(=O)CC(c4ccccc4)c4ccccc4)c3)=NO2)CN1C(=O)COc1ccc(Cl)cc1 (stereo not given in full),27,73*,·,9,23,1,42*,80*
CN(CCC#N)S(=O)(=O)c1cc2c3c(c1)CCN3C(=O)CC2,-12,5,6,-1,-12,-11,·,·
COc1ccc(-c2cc(C3CC3)nc(SCC(=O)c3cccs3)c2C#N)cc1,20,30,2,15,-11,-2,·,·
CNC(=S)N/N=C1\C(=O)c2cccc3cccc1c23,-57,87*,-23,-5,-17,5,17,·
Cc1ccc(/C=N/NC(=O)CSc2nc3ccccc3c(=O)n2-c2ccccc2)s1,16,27,-9,0,39,2,·,·
O=[N+]([O-])c1ccc(S(=O)(=O)c2ccccc2)nc1,-48,95*,56,32,25,-76,97*,50*
CCn1cc([N+](=O)[O-])c(C(=O)N2N=C(c3ccc(O)c(OC)c3)CC2c2ccccc2O)n1 (stereo not given),21,21,-8,6,-21,1,·,·
CCCNc1nc(-c2ccccc2)c(C(=O)OCC)cc1C#N,94*,63*,30,10,43,-43,52*,64*
CS(=O)(=O)Nc1ccccc1C(=O)Nc1cccc(Cl)c1,4,31,1,21,-5,5,·,·
COc1ccc(OCC(=O)Nc2nc3c(s2)CCCC3)cc1,-30,11,-2,-15,1,-7,·,·
CCN(CC)C(=O)/C(=C/c1cn(S(=O)(=O)N(C)C)c2ccccc12)NC(=O)c1ccc(OC)cc1,13,61*,0,14,-8,-2,24,·
CC[C@H](C)[C@H]1O[C@]2(CC[C@@H]1C)C[C@@H]1C[C@@H](CC=C(C)[C@@H](O[C@H]3C[C@H](OC)[C@@H](O[C@H]4C[C@H](OC)[C@@H](O)[C@H](C)O4)[C@H](C)O3)[C@@H](C)C=CC=C3CO[C@@H]4[C@H](O)C(C)=C[C@@H](C(=O)O1)[C@]34O)O2,·,100*,·,4,15,0,23,·
CCCN1C(=O)/C(=C\C=C2/Sc3ccccc3N2CCO)SC1=S,37,25,-38,11,-6,29,·,·
COc1ccc(C(=O)c2ccc(OC)c(OC)c2OC)cc1,·,·,·,-10,·,·,·,·
NC(=S)N/N=C/c1ccc2cccc(OCc3ccccc3)c2n1,7,35,-6,-17,-9,4,·,·
O=C1CC(c2ccccc2)c2cccc(F)c21 (stereo not given),0,24,3,5,-16,11,·,·
Nc1ccc(NC(=O)c2ccccc2)c2c1C(=O)c1ccccc1C2=O,-36,52*,-8,-1,41,-12,53*,72*
O=C1c2ccccc2C(=O)c2c(NCCCN(CCO)CCO)cccc21,-38,-15,-48,12,0,0,·,·
Cc1ccc2nc(Cl)c3nnnn3c2c1,-25,97*,-5,10,-5,-17,90*,11
Cc1ccc(-c2c3c(nc4sc(C(N)=O)c(N)c24)CCC3)cc1,-52,56*,6,-1,-36,-27,55*,47*
Cc1ccc2c(c1)C(=O)C(=O)N2CCCOc1ccccc1C,-110,29,-19,-8,-16,-3,·,·
O=C(N/N=C/c1ccc([N+](=O)[O-])o1)c1cc(-c2ccncc2)nc2ccccc12,-67,62*,-1,30,-5,3,52*,44*
COc1ccc(-c2oc3ccccc3c2C#Cc2cncn2C)cc1,·,72*,·,16,18,-50,61*,44*
COc1cc(/C=C/C(=O)OCC(=O)c2ccc3c(c2)NC(=O)CO3)ccc1OC(F)F,·,-20,·,9,-7,5,·,·
COc1ccc(NC(=O)COc2ccc(/C=N/NC(=O)c3cccnc3)cc2OC)cc1,-105,10,-37,-1,-14,13,·,·
